In PubChem BioAssay (EPA / NIEHS):
Records with an inconclusive call do not appear. Activity calls are given as the source filed them. How the source made its calls, unless noted: active means hit-call score of the fitted dose curve at least 0.9, where 1 is the maximum; inconclusive means response in the unintended direction; inactive means score below 0.9.

What was measured:
[1] = read-out: X-box binding protein 1 (XBP1), XBP1 (gene 7494); experiment: LTEA_HepaRG_XBP1: Life Technologies and Expression Analysis (LTEA) Assay for X-box binding protein 1 (XBP1) using HepaRG (AID 2283540; active means hit-call score of the fitted dose curve at least 0.9, where 1 is the maximum; inactive means score below 0.9); settings: mRNA level, 48 h; actives raise or lower the signal
How it was run: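 XBP1 transcript by qRT-PCR (housekeeping-normalized: ACTB, GAPDH, POLR2A) after 48 h chemical treatment of HepaRG cells, 8-point half-log series topping at 100 uM, vehicle 0.5% DMSO. Gain and loss of signal fitted relative to DMSO.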

[2] = LTEA_HepaRG_LDH_cytotoxicity: Cytotoxicity Assessment in the Life Technologies and Expression Analysis (LTEA) Assay (AID 2283563)
How it was run: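 LDH release into culture medium read after 48 h chemical treatment of HepaRG cells. Duplicate wells, eight-point half-log series topping at 100 uM, 0.5% DMSO vehicle and baseline.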

[3] = ATG_XTT_Cytotoxicity: Cytotoxicity Assessment in the Attagene TRANS-FACTORIAL HepG2 Assay (AID 2283584)
How it was run: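 Viability endpoint from XTT after 24 h chemical exposure of reporter-transfected human HepG2 liver cells; signal loss fitted relative to DMSO negative control.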

[4] = TOX21_p53_BLA_p2_viability: Viability Assessment in the Tox21 HCT-116 p53 Agonism Beta-lactamase Assay, Phase 2 (AID 2283591);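 further: compound exposure lasted 16 h at 37 °C; actives lower the ATP signal meaning cytotoxicity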
How it was run: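 Cytotoxicity readout: CellTiter-Glo ATP luminescence, 30 min at room temperature, after the beta-lactamase read. Cells were HCT116 exposed 16 h at 37C to compounds pin-transferred at 217-fold dilution from DMSO stocks.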

[5] = biological target: Cellular tumor antigen p53 (Homo sapiens) (UniProt P04637); experiment: TOX21_p53_BLA_p2_ratio: Tox21 HCT-116 p53 Agonism Beta-lactamase Assay, Ratio, Phase 2 (AID 2283592)
How it was run: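 Read-out is the blue/green (460/530 nm, 405 nm excitation) ratio after 2 h CCF4-AM loading, fitted as gain versus DMSO. Compounds, pinned at 217-fold dilution from DMSO stocks, stayed 16 h on HCT-116 beta-lactamase reporter cells seeded 5 h earlier.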

[6] = TOX21_p53_BLA_p3_viability: Viability Assessment in the Tox21 HCT-116 p53 Agonism Beta-lactamase Assay, Phase 3 (AID 2283593);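 further: cells exposed to compound for 16 h before reading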
How it was run: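 Cellular ATP was quantified by CellTiter-Glo luminescence, read after 30 min at room temperature. Beforehand, HCT116 cells (4000/well) received compound 5 h post-seeding, 217-fold diluted from DMSO, then incubated 16 h at 37C.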

[7] = biological target: Cellular tumor antigen p53 (Homo sapiens) (UniProt P04637); experiment: TOX21_p53_BLA_p3_ratio: Tox21 HCT-116 p53 Agonism Beta-lactamase Assay, Ratio, Phase 3 (AID 2283596)
How it was run: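 Cells were seeded at 4000/well, rested 5 h at 37C, then dosed with DMSO compound solutions (217-fold dilution) for 16 h. CCF4-AM substrate was loaded for 2 h at room temperature, and the 460/530 nm emission ratio was fitted for gain of signal versus DMSO.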

[8] = biological target: Cellular tumor antigen p53 (Homo sapiens) (UniProt P04637); experiment: TOX21_p53_BLA_p4_ratio: Tox21 HCT-116 p53 Agonism Beta-lactamase Assay, Ratio, Phase 4 (AID 2283601)
How it was run: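 Signal is the blue/green (460nm/530nm) ratio of cleaved versus uncleaved CCF4-AM substrate, read after 2 h substrate loading. Cells were HCT116 carrying the p53-responsive beta-lactamase reporter, dosed 16 h at 37C, 5% CO2; CellTiter-Glo measured in parallel.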

[9] = Tanguay_ZF_120hpf_MORT_legacy: (Legacy) Oregon State University Tanguay Lab 120 Hour Post-fertilization zebrafish Assay for Mortality (AID 2283633)
How it was run: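 Static waterborne exposure from 6 to 120 hpf at 28C of single dechorionated wild-type (5D) embryos per well, 0.64% DMSO final. Death recorded present/absent by brightfield at 24 and 120 hpf.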

[10] = Tanguay_ZF_120hpf_YSE_legacy: (Legacy) Oregon State University Tanguay Lab 120 Hour Post-fertilization zebrafish Assay for Yolk Sac Edema (AID 2283634)
How it was run: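 Presence or absence of yolk sac edema was recorded at 120 hpf in surviving larvae. These were wild-type Tropical 5D embryos, chorion removed at 4 hpf, held in static exposure at 28C from 6 hpf with 0.64% DMSO vehicle.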

[11] = Tanguay_ZF_120hpf_AXIS_legacy: (Legacy) Oregon State University Tanguay Lab 120 Hour Post-fertilization zebrafish Assay for Body Axis Malformation (AID 2283635)
How it was run: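 Binary scoring of axis defects at 120 hpf under brightfield, fitted positive versus DMSO. Tropical 5D embryos, chorion removed by pronase at 4 hpf, were singly exposed in sealed, dark plates at 28C from 6 hpf; DMSO 0.64% final.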

[12] = Tanguay_ZF_120hpf_EYE_legacy: (Legacy) Oregon State University Tanguay Lab 120 Hour Post-fertilization zebrafish Assay for Eye Malformation (AID 2283636);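 further: binary presence or absence of eye malformation scored by brightfield in 120 hpf larvae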
How it was run: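 Binary brightfield scoring of eye defects at 120 hpf after static exposure from 6 hpf of single pronase-dechorionated wild-type embryos (28C, 0.64% DMSO). Non-mortality endpoints omitted where embryos died; fit vs DMSO.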

[13] = Tanguay_ZF_120hpf_SNOU_legacy: (Legacy) Oregon State University Tanguay Lab 120 Hour Post-fertilization zebrafish Assay for Snout Malformation (AID 2283637)
How it was run: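 Binary snout-malformation call at 120 hpf in wild-type 5D embryos, chorion removed by pronase, under static exposure from 6 hpf at 28C (0.64% DMSO). Embryos dying by 24 or 120 hpf excluded.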

[14] = Tanguay_ZF_120hpf_OTIC_legacy: (Legacy) Oregon State University Tanguay Lab 120 Hour Post-fertilization zebrafish Assay for Otic Vesicle Malformation (AID 2283639)
How it was run: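 Wild-type zebrafish larvae, whole-embryo exposure from early stage to 120 hpf at 28C. Binary brightfield scoring of otic vesicle morphology, fitted in the positive direction against the DMSO baseline.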

[15] = Tanguay_ZF_120hpf_PE_legacy: (Legacy) Oregon State University Tanguay Lab 120 Hour Post-fertilization zebrafish Assay for Pericardial Edema (AID 2283640)
How it was run: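 Scoring was binary, by brightfield microscopy at 120 hpf, and skipped where mortality occurred. Wild-type embryos were kept under sealed, foil-covered static exposure at 28C in 0.64% (vol/vol) DMSO.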

[16] = Tanguay_ZF_120hpf_SOMI_legacy: (Legacy) Oregon State University Tanguay Lab 120 Hour Post-fertilization zebrafish Assay for Somite Malformation (AID 2283647)
How it was run: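 Binary somite-defect scoring at 120 hpf, omitted for embryos that died, in wild-type (Tropical 5D) zebrafish with chorion removed by pronase at 4 hpf; static exposure began 6 hpf, single embryos per well, 28C, 0.64% DMSO; fitted positive versus DMSO.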

[17] = Tanguay_ZF_120hpf_PFIN_legacy: (Legacy) Oregon State University Tanguay Lab 120 Hour Post-fertilization zebrafish Assay for Pectoral Fin Malformation (AID 2283648);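 further: each larva judged yes or no for fin defect by brightfield with dead larvae skipped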
How it was run: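 Pectoral fin malformation was recorded as a binary endpoint at 120 hpf in wild-type Tropical 5D larvae, which had been dechorionated and exposed statically from 6 hpf at 28C in 0.64% DMSO. Dead embryos were excluded.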

[18] = TOX21_p53_BLA_p4_viability: Viability Assessment in the Tox21 HCT-116 p53 Agonism Beta-lactamase Assay, Phase 4 (AID 2283597);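 further: hits lower the luminescence signal meaning cytotoxicity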
How it was run: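 Cytotoxicity as reduced cellular ATP (CellTiter-Glo luminescence, 30 min room temperature), measured in the same wells following the CCF4 FRET p53 reading. Human HCT-116 cells received compounds in DMSO (217-fold dilution) for 16 h.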

[19] = TOX21_p53_BLA_p5_viability: Viability Assessment in the Tox21 HCT-116 p53 Agonism Beta-lactamase Assay, Phase 5 (AID 2283600)
How it was run: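 Viability came from CellTiter-Glo ATP luminescence, read after 30 min at room temperature. Before this, HCT-116 p53-bla cells (4000/well) had 16 hours of compound exposure at 37C, with DMSO stocks diluted 217-fold on transfer.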

[20] = biological target: Cellular tumor antigen p53 (Homo sapiens) (UniProt P04637); experiment: TOX21_p53_BLA_p5_ratio: Tox21 HCT-116 p53 Agonism Beta-lactamase Assay, Ratio, Phase 5 (AID 2283599)
How it was run: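 Beta-lactamase reporter ratio (blue 460 nm over green 530 nm, 405 nm excitation) after 2 h CCF4-AM loading, in HCT-116 cells exposed 16 h at 37 C to compounds pinned at 217-fold dilution. Increases relative to DMSO baseline scored.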

Measured: outcome

Sequence of Cellular tumor antigen p53 (Homo sapiens) (P04637 whole entry, looked up): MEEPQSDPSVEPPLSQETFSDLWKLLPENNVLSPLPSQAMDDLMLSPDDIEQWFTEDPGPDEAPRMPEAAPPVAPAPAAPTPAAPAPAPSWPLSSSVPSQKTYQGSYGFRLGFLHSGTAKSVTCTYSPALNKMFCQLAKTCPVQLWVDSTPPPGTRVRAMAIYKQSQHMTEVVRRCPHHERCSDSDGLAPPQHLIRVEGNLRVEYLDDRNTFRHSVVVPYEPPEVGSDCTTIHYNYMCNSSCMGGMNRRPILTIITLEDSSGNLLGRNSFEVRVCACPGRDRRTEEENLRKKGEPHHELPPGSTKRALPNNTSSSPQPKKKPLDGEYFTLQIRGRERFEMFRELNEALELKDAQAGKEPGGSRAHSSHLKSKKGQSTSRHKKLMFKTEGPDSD

CC(C)(OO)c1ccccc1
not listed: [18] | [19] | [20]
inactive: all other assays above

ClCC(Cl)CCl
not listed: [10] | [12] | [17] | [20]
inactive: all other assays above

C[C@]12CCC(=O)C[C@@H]1CC[C@@H]1[C@@H]2CC[C@]2(C)[C@@H](O)CC[C@@H]12
inactive: all assays above
